{
  "source": "PubChem BioAssay (NCATS)",
  "note": "Records with an inconclusive call do not appear. Where a call stands in place of a potency, no number is given. Active and inactive are the calls of the source. Calls follow the shape of the dose curve; as a rule, active = well fitted inhibition curve with a large enough effect; inconclusive = small, poorly fitted or top-dose-only effect; inactive = flat fitted curve, though single readings scatter. Potency is read from the fitted curve at half-maximal effect.",
  "data": [
    {"molecular_target": "Ubiquitin carboxyl-terminal hydrolase 1 (Homo sapiens) (UniProt O94782)", "sequence (O94782 whole entry, looked up)": "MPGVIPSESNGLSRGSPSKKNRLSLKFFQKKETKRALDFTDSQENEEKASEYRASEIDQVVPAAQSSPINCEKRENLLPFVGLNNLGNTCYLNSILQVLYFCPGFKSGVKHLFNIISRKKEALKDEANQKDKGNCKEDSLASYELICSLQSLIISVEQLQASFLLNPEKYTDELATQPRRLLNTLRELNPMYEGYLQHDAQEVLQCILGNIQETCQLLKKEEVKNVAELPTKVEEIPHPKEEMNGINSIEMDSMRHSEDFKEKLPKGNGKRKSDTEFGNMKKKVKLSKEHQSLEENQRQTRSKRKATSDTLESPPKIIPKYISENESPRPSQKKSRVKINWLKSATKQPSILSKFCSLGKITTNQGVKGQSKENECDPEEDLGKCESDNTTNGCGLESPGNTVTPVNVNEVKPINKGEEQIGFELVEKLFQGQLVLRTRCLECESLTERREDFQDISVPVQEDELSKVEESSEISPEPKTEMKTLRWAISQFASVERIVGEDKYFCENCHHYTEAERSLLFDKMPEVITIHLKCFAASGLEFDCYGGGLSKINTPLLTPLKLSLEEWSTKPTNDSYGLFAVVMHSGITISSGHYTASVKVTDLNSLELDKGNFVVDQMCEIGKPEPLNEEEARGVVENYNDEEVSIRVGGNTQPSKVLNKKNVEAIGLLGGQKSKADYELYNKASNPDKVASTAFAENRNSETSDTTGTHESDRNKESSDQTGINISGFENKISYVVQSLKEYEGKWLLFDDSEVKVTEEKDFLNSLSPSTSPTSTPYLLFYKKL", "assay": "Inhibitors of USP1/UAF1: Pilot qHTS (AID 504865); also: nearly all actives have a fitted effect of over 35% in size", "settings": "purified USP1/UAF1, Ub-rhodamine cleavage fluorescence; series mostly up to 114 µM", "in_short": "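USP1/UAF1 complex (1nM) preincubated with compound 15 min at room temperature, then Ub-Rho substrate (150nM final) added. Fluorescence read kinetically at 480/540 nm, 6 reads every 60 seconds. Buffer: 50mM HEPES pH 7.8, 0.5mM EDTA, 0.1 mg/ml BSA, 1mM TCEP, 0.01% Tween-20.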", "values": [
      {"compound": "O=C(O)CCC(=O)c1ccc(-c2ccccc2)cc1", "Potency": "inactive"},
      {"compound": "CCCC(=O)O", "Potency": "inactive"},
      {"compound": "CC(=O)Nc1ccc(OC(=O)c2ccccc2O)cc1", "Potency": "inactive"},
      {"compound": "CC(C)Cc1ccc([C@@H](C)C(=O)NS(C)(=O)=O)cc1", "Potency": "inactive"},
      {"compound": "O=C(O)COc1ccccc1/C=N/NC(=O)c1ccncc1", "Potency": "inactive"},
      {"compound": "CCC(C(=O)NC(N)=O)c1ccccc1", "note": "(centres undefined)", "Potency": "inactive"},
      {"compound": "CO/N=C(/C(=O)N[C@@H]1C(=O)N2C(C(=O)O)=C(COC(N)=O)CS[C@H]12)c1ccco1", "Potency": "inactive"},
      {"compound": "Cc1nc(NS(=O)(=O)c2ccc(N)cc2)nc(C)c1Br", "Potency": "inactive"},
      {"compound": "C=CCN1CCCC1CNC(=O)c1cc(S(N)(=O)=O)cc(OC)c1OC", "note": "(centres undefined)", "Potency": "inactive"},
      {"compound": "CN1C(=O)C[C@@H](C(=O)N[C@@H](Cc2cnc[nH]2)C(=O)N2CCC[C@H]2C(N)=O)NC1=O", "Potency": "inactive"},
      {"compound": "O=C(O[C@H]1CN2CCC1CC2)N1CCc2ccccc2[C@@H]1c1ccccc1", "Potency": "inactive"},
      {"compound": "CN1CCCC(CN2c3ccccc3Sc3ccccc32)C1", "note": "(centres undefined)", "Potency": "inactive"},
      {"compound": "CC12CCC(C1)C(C)(C)C2=O", "note": "(centres undefined)", "Potency": "inactive"},
      {"compound": "OC/C=C/c1ccccc1", "Potency": "inactive"},
      {"compound": "Cc1ncc(C[n+]2csc(CCOP(=O)(O)O)c2C)c(N)n1", "Potency": "inactive"},
      {"compound": "Cc1cccc(C)c1NC(=O)C1CCCCN1C", "note": "(centres undefined)", "Potency": "inactive"},
      {"compound": "O=C(CCCN1CCC(C(=O)c2ccc(F)cc2)CC1)c1ccc(F)cc1", "Potency": "inactive"},
      {"compound": "Cc1cc(-c2ccc(N=Nc3c(S(=O)(=O)O)cc4cc(S(=O)(=O)O)cc(N)c4c3O)c(C)c2)ccc1N=Nc1c(S(=O)(=O)O)cc2cc(S(=O)(=O)O)cc(N)c2c1O", "Potency": "8.91 µM (active)"},
      {"compound": "OC1OC[C@@H](O)[C@H](O)[C@@H]1O", "note": "(some centres undefined)", "Potency": "inactive"},
      {"compound": "NC(N)=O", "Potency": "inactive"},
      {"compound": "O=C(O)CCCC/C=C(\\c1ccccc1)c1cccnc1", "Potency": "inactive"},
      {"compound": "O=P(O)(O)OP(=O)(O)OP(=O)(O)O", "Potency": "inactive"},
      {"compound": "CCN(CC)CCOC(=O)c1cccnc1", "Potency": "inactive"},
      {"compound": "Oc1ccc(Cl)c2c1CCC2", "Potency": "inactive"},
      {"compound": "OCCCNc1ccccc1", "Potency": "inactive"},
      {"compound": "FC(F)(F)C(F)(F)C(F)(F)C(F)(F)C(F)(F)C(F)(F)F", "Potency": "inactive"},
      {"compound": "Oc1cc(O)cc(O)c1", "Potency": "inactive"},
      {"compound": "CC/C(=C(/CC)c1ccc(OP(=O)(O)O)cc1)c1ccc(OP(=O)(O)O)cc1", "Potency": "inactive"},
      {"compound": "O=C1c2ccccc2C(=O)C1c1ccc(Cl)cc1", "Potency": "inactive"},
      {"compound": "O=C1[O][Bi][O]c2ccccc21", "Potency": "inactive"},
      {"compound": "CC(C)NCC(O)COc1ccccc1-n1cccc1", "note": "(centres undefined)", "Potency": "inactive"},
      {"compound": "CCCCC[C@H](O)/C=C/[C@@H]1[C@H]2C/C(=C/CCCC(=O)O)O[C@H]2C[C@H]1O", "Potency": "inactive"},
      {"compound": "O=P(O)(O)OP(=O)(O)O", "Potency": "inactive"},
      {"compound": "CC(=O)Oc1cccc(C(=O)O)c1OC(C)=O", "Potency": "inactive"},
      {"compound": "CC(C)C1=CC2=CC[C@@H]3[C@](C)(CCC[C@@]3(C)C(=O)O)[C@H]2CC1", "Potency": "inactive"},
      {"compound": "Cc1c(C)c2c(c(C)c1OC(=O)CCC(=O)O)CC[C@@](C)(CCC[C@H](C)CCC[C@H](C)CCCC(C)C)O2", "Potency": "35.5 µM (active)"},
      {"compound": "S=C=Nc1ccc(N=C=S)cc1", "Potency": "inactive"},
      {"compound": "N#Cc1ccc2c(c1)N(CCCN1CCC(O)CC1)c1ccccc1S2", "Potency": "inactive"},
      {"compound": "C=CC[N+]1([C@H]2C[C@H]3[C@@H]4CC[C@H]5C[C@H](O)[C@@H](N6CCOCC6)C[C@]5(C)[C@H]4CC[C@]3(C)[C@H]2OC(C)=O)CCCC1", "Potency": "inactive"}
    ]}
  ]
}
